H9c2 protect: myocardial damage modulation in H9c2 cells; H9c2 cardiomyocytes, H2O2 injury protection, ATPLite, 2 h; protection from H2O2 cell death, % at 20 µM; hit rate 0.63% among 360,000;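 active means compounds giving at least 50% protection of heart cells from peroxide-induced death in the single-dose screen, raw or plate-pattern-corrected value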
ALR H2O2 inh: blocks human ALR sulfhydryl oxidase activity; hit rate 3.8% among 290,000; AID 485317; purified ALR, DTT oxidation, H2O2 HRP-luminol luminescence; P55789; inhibition, % (no concentration beside the values);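 active means mean replicate inhibition above about 79%, with every replicate also reaching it, limit read from the data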
PfG6PD inh: PfG6PD (Plasmodium falciparum) enzyme inhibition; PfGluPho enzyme, NADPH resazurin-diaphorase fluorescence; inhibition, % at 20 µM; hit rate 0.78% among 350,000;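 active means inhibition reaching at least a set limit at 20 µM in the primary screen, cut at about 59% in these data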
PfM18AAP inh-1: PfM18AAP enzyme inhibition. recombinant PfM18AAP, H-Glu-NHMec fluorogenic cleavage. inhibition, % at 7.35 µM. hit rate 1.2% among 290,000;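 active means inhibition above the campaign mean inhibition over all tested compounds plus 3 SD, cut at about 28% in these data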
PHOSPHO1 block: inhibitors of human PHOSPHO1 phosphatase. Q8TCT1. recombinant PHOSPHO1, absorbance phosphatase assay. inhibition, % at 13.3 µM. hit rate 1.1% among 290,000; in the data active means inhibition above about 60%
Target sequence (Q8TCT1 whole entry, looked up): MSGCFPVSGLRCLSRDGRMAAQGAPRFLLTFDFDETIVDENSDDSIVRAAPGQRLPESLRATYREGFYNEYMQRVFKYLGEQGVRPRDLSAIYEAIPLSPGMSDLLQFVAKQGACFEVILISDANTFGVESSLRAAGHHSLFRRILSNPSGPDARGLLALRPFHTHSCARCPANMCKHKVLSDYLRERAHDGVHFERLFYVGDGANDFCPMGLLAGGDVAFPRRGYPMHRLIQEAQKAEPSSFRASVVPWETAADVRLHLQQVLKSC
PfM18AAP inh-2: PfM18AAP inhibition, confirmation. recombinant PfM18AAP, H-Glu-NHMec fluorogenic cleavage. hit rate 28% among 2,400. shares compounds with PfM18AAP inh-1. inhibition, % at 7.35 µM;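 active means mean inhibition over replicate wells above the hit cutoff set for the earlier primary screen, cut at about 29% in these data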
CTSL1 counter: Cathepsin L (human) inhibition, confirmation; shares compounds with PfM18AAP inh-1; purified cathepsin L1, Z-Leu-Arg-MCA fluorescence; inhibition, % at 5.96 µM; 2,400 tested, under 10 active; AID 2178;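 active means average inhibition across replicates above the hit cutoff set in the earlier primary screen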
Target sequence (P07711 whole entry, looked up): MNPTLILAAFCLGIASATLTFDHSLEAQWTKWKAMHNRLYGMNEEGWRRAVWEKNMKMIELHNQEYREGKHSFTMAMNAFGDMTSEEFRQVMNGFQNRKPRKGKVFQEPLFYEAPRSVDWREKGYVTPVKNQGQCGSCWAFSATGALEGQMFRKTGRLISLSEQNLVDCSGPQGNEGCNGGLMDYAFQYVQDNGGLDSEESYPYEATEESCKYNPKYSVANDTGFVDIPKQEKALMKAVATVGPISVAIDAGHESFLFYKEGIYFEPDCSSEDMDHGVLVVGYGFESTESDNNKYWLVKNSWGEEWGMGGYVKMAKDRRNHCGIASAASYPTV
Of the large screens only hits and unclear results are named; the others gave an inactive call (follow-up assays come after a bar, where shown). An excerpt weighted towards active compounds, which were near 5.6% of everything screened.

Oc1ccc(O)c(Cc2nc3ccccc3[nH]2)c1	PfM18AAP inh-1 44 | PfM18AAP inh-2 71 | CTSL1 counter inactive
Oc1cccc(C=Nc2cccc3ccccc23)c1O	PfM18AAP inh-1 50 (no result: ALR H2O2 inh) | PfM18AAP inh-2 32 | CTSL1 counter inactive
O=C(O)c1ccccc1-c1ccccc1C(=O)NNc1ccc([N+](=O)[O-])cc1	PfM18AAP inh-1 53 | PfM18AAP inh-2 inactive | CTSL1 counter inactive
CN(CC(=O)Nc1ccc(F)c(F)c1)S(=O)(=O)c1cccc2cccnc12	none
Cc1nc2ccccc2nc1N/N=C/c1ccc(O)cc1	ALR H2O2 inh 85, PfM18AAP inh-1 37 | PfM18AAP inh-2 inactive | CTSL1 counter inactive
COc1ccc2sc(C)[n+](C)c2c1	PfM18AAP inh-1 43.2 | PfM18AAP inh-2 inactive | CTSL1 counter inactive
NC(=O)CSc1nnc(COc2ccccc2)n1Cc1ccco1	none
NC(=O)C1CCN(C(=O)C(=O)c2cn(CC(=O)N3CCCC3)c3ccccc23)CC1	PfM18AAP inh-1 43 | PfM18AAP inh-2 inactive | CTSL1 counter inactive
CC(=O)NC(C)(c1ccccc1)c1nc(/C=C/c2ccccc2)cs1 (stereo not given)	none (no result: ALR H2O2 inh, PfG6PD inh, PfM18AAP inh-1, PHOSPHO1 block)
CCCNC(=O)c1ccc(N2CCC3(CC2)CC(c2cccc(Br)c2)=NO3)c(NC(=O)c2cccc(C)c2)c1	none (no result: PfM18AAP inh-1, PHOSPHO1 block)
CCOc1cc(C2NC(=O)NC2=O)ccc1O (stereo not given)	PfM18AAP inh-1 35 | PfM18AAP inh-2 inactive | CTSL1 counter inactive
O=C(Nc1ccccc1Cl)c1cc2ccccc2o/c1=N\O	PfM18AAP inh-1 37 | PfM18AAP inh-2 inactive | CTSL1 counter inactive
C[C@]12c3[nH]c4cc(-c5ccco5)ccc4c3CCN1C(=O)[C@@H](CC(=O)NCc1cccc(C(F)(F)F)c1)C[C@@H]2C(=O)N1CCCCC1	none (no result: ALR H2O2 inh, PfM18AAP inh-1, PHOSPHO1 block)
CCOC(=O)/C(=N\Nc1cc(Cl)ccc1Cl)N1CC(C)OC(C)C1 (stereo not given)	none
C=CCn1c(=S)[nH]c2cc(C(=O)Nc3ccc(F)cc3)ccc2c1=O	none
Cc1cc(N/N=C/c2ccc(O)cc2)nc(NS(=O)(=O)c2ccccc2)n1	PfM18AAP inh-1 43 | PfM18AAP inh-2 inactive | CTSL1 counter inactive
CN=c1scc(-c2ccco2)n1/N=C/c1ccc(O)c(O)c1	PfM18AAP inh-1 59.0 (no result: ALR H2O2 inh) | PfM18AAP inh-2 51.4 | CTSL1 counter inactive
CN(C)c1ccc(NC(=O)c2sc(SCC(=O)Nc3ccc(Br)cc3)nc2N)cc1	none
Cc1cc(=O)n2[nH]c(N)c(N=Nc3ccccc3)c2n1	PfM18AAP inh-1 41 | PfM18AAP inh-2 32 | CTSL1 counter inactive
Cc1nc(N/N=C/c2ccc(O)cc2)c2cnn(-c3ccccc3)c2n1	none
CC(=O)N[C@@H]1[C@@H](O)[C@@H]2OC(c3ccccc3)OC[C@H]2O[C@@H]1N=[N+]=[N-] (stereo not given in full)	none
CCN1C[C@@H]2[C@@H]3C(=O)N(Cc4ccccc4)C(=O)[C@@H]3[C@](Cc3ccccc3)(C1=O)N2C(=O)c1ccc(Br)cc1	none (no result: ALR H2O2 inh, PfM18AAP inh-1, PHOSPHO1 block)
Oc1ccccc1N=Cc1c(O)ccc2ccccc12	PfM18AAP inh-1 31 (no result: ALR H2O2 inh) | PfM18AAP inh-2 inactive | CTSL1 counter inactive
Nc1nonc1-n1nnc(C(=O)N/N=C/c2ccc(Br)cc2)c1-c1ccc2c(c1)OCO2	none
CCOc1ccc(OCC)c(NC(=O)C2CCN(S(=O)(=O)c3ccc4c(c3)CC(C)N4C(C)=O)CC2)c1 (stereo not given)	none
S=c1nc(C23CC4CC(CC(C4)C2)C3)[nH][nH]1	PfM18AAP inh-1 35.5 | PfM18AAP inh-2 inactive | CTSL1 counter inactive
C/C(=N\Nc1nc2ccccc2[nH]1)c1ccc(N2CCOCC2)cc1	PfM18AAP inh-1 46 | PfM18AAP inh-2 inactive | CTSL1 counter inactive
Fc1ccc(-n2c(-c3ccc4ccccc4n3)n[nH]c2=S)cc1Cl	none
Cc1cccc(NC(=O)CN(C)C(=O)C2CCCC2)c1C	none (no result: PfM18AAP inh-1, PHOSPHO1 block)
Cc1nc2ccccn2c1C(=O)/C=C/c1cccc([N+](=O)[O-])c1	none
CC(C)n1c(SCC(=O)Nc2nncs2)nnc1-c1ccco1	PfM18AAP inh-1 74 (no result: H9c2 protect) | PfM18AAP inh-2 60 | CTSL1 counter inactive
O=C(NNc1ccc([N+](=O)[O-])cc1)c1ccccc1F	PfM18AAP inh-1 39 (no result: ALR H2O2 inh) | PfM18AAP inh-2 inactive | CTSL1 counter inactive
COc1ccc(-c2cc(-c3nnc(COC(=O)c4ccc(O)cc4)o3)c3ccccc3n2)cc1OC	none
c1cc(SSc2ccncc2)ccn1	PfG6PD inh 65, PfM18AAP inh-1 62 | PfM18AAP inh-2 50 | CTSL1 counter inactive
Cc1ccc(S(=O)(=O)NNC(=S)NC(=O)c2ccc([N+](=O)[O-])cc2)cc1	ALR H2O2 inh 93.0, PfM18AAP inh-1 47.8 | PfM18AAP inh-2 inactive | CTSL1 counter inactive
Cc1cccc(C)c1NC(=O)NC1(C(=O)NCC2CCCO2)CCCCC1 (stereo not given)	none
O=C(NNc1cc(Cl)ccc1Cl)c1c(F)cccc1Cl	none
Oc1ccc(/C=N/NC(=S)NCCN2CCOCC2)c(O)c1	PfM18AAP inh-1 52 (no result: ALR H2O2 inh) | PfM18AAP inh-2 inactive | CTSL1 counter inactive
S=c1[nH]nc(-c2ccco2)n1/N=C/c1ccccc1Cl	none
COc1ccccc1N(C)c1cc2c(c3c1ccn3C)C1CCC2O1 (stereo not given)	none (no result: ALR H2O2 inh, PfG6PD inh, PfM18AAP inh-1, PHOSPHO1 block)
C/C(=N\Nc1ncc(Cl)cc1Cl)c1ccccn1	PfM18AAP inh-1 38 (no result: ALR H2O2 inh) | PfM18AAP inh-2 inactive | CTSL1 counter inactive
C/C(=N\Nc1nc(C)cc(-c2ccccc2)n1)c1ccc(C)o1	H9c2 protect 48, PfM18AAP inh-1 52 | PfM18AAP inh-2 inactive | CTSL1 counter inactive
CCN1/C(=C/C(C)=C/c2sc3ccccc3[n+]2CC)Sc2ccccc21	ALR H2O2 inh 99, PfM18AAP inh-1 44 | PfM18AAP inh-2 inactive | CTSL1 counter inactive
O=C(COC(=O)C1CC2CCCC(C1)C2=O)Nc1ccc(Cl)cn1 (stereo not given)	none (no result: ALR H2O2 inh, PfM18AAP inh-1, PHOSPHO1 block)
O=C(O)CCNc1cc2ccccc2cc1C(=O)O	PfM18AAP inh-1 34.9 | PfM18AAP inh-2 inactive | CTSL1 counter inactive
CCN(CC)C(=S)SCC(=O)Nc1nc(=O)c2ccccc2s1	PfM18AAP inh-1 32 | PfM18AAP inh-2 inactive | CTSL1 counter inactive
CCOC(=O)c1c(NC(=O)CSc2ncn[nH]2)sc(C(C)=O)c1C	PfM18AAP inh-1 33 | PfM18AAP inh-2 inactive | CTSL1 counter inactive
CCOc1cc(/C=C2\SC(=O)N(CC(=O)Nc3ccccc3F)C2=O)cc([N+](=O)[O-])c1O	none
Cc1ccccc1-c1nc(CS(=O)(=O)CC(=O)NCCN2CCCC2)c(C)o1	none
COc1ccc(N(C(C)C(=O)N(C)Cc2ccccc2)S(C)(=O)=O)cc1 (stereo not given)	none
Cc1ccc(/C=N/n2c(-c3ccco3)n[nH]c2=S)s1	none
CCN1/C(=C\C(=S)Nc2ccccc2)Sc2ccccc21	PfM18AAP inh-1 41 (no result: ALR H2O2 inh) | PfM18AAP inh-2 inactive | CTSL1 counter inactive
O=C(Nn1c(O)c(C=C2N=c3ccccc3=N2)sc1=S)c1ccccc1Cl	PfM18AAP inh-1 54, PHOSPHO1 block 79 | PfM18AAP inh-2 inactive | CTSL1 counter inactive
Cc1cc(C(=O)CSc2nc3ccccc3o2)c(C)n1C1CC1	none
Cn1nc(C(=O)NNC(=O)COc2ccccc2)c2ccccc2c1=O	PfM18AAP inh-1 43.7 | PfM18AAP inh-2 31.9 | CTSL1 counter inactive
COc1ccc(OC)c2nc(-c3ccc4c(c3)OCO4)ccc12	none (no result: ALR H2O2 inh)
